# Data published in PubChem BioAssay AID504339 (National Center for Advancing Translational Sciences (NCATS), 2011).
# Screen size: about 390,000 compounds; about 17,000 (4.4%) were called active. Not shown: some 8% with an inconclusive outcome. Shown is part of a subset that was picked to be rich in actives. A number with no mark means an inactive call. Calls follow the shape of the dose curve; as a rule, active = well fitted inhibition curve with a large enough effect; inconclusive = small, poorly fitted or top-dose-only effect; inactive = no such curve, though single readings can be large or run the other way.
# Molecular target: Lysine-specific demethylase 4A (Homo sapiens) (UniProt O75164)
# Sequence (O75164 whole entry, looked up, the tested form may be a part): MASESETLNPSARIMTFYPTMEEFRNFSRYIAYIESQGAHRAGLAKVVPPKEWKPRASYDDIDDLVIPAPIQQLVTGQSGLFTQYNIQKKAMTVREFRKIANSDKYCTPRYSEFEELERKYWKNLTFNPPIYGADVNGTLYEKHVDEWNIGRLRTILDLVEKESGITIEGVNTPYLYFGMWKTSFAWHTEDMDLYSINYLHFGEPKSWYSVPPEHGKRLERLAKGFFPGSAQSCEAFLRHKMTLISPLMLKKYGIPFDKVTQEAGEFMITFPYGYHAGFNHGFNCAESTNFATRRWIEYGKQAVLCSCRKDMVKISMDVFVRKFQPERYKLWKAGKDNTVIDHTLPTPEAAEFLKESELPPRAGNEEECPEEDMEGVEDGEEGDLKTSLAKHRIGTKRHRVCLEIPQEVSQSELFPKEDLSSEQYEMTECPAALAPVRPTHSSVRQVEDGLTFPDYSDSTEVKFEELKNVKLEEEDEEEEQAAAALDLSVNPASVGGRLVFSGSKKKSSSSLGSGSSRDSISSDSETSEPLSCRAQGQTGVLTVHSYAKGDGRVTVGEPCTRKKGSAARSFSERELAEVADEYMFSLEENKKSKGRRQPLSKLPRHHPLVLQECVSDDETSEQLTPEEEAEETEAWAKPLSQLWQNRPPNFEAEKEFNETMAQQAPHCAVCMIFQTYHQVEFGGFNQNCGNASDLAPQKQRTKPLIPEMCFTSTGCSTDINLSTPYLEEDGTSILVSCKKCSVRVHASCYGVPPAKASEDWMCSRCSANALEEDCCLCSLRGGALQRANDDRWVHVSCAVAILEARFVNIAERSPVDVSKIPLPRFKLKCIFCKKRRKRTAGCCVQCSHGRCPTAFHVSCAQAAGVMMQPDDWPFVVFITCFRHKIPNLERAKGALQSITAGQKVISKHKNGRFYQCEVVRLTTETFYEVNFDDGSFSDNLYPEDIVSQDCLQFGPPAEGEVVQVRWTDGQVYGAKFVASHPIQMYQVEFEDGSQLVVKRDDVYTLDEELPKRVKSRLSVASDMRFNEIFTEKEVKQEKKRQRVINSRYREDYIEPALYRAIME
# Experiment: qHTS Assay for Inhibitors of JMJD2A-Tudor Domain; also: nearly all actives have a fitted effect of over 50% in size
# Details: AlphaScreen JMJD2A-Tudor / H3K4me3 peptide binding; series mostly up to 114 µM; activity change, negative = inhibition: at the top concentration
# % is scaled to controls: 0 for no effect and ±100 for the full control effect; potency is read from the fitted curve at half-maximal effect.
Structure (SMILES),"activity change, negative = inhibition",Potency
COc1ccc(C2Nc3ccccc3C(=O)N2Cc2ccc(CNC(=O)CO)cc2)cc1COc1ccc(NC(C)=O)cc1 (centres undefined),,79.4 µM (active)
Cc1ccccc1CNC(=O)C(=O)NCC(c1cccs1)S(=O)(=O)c1cccs1 (centres undefined),-14.3%,
COc1ccc(OCC(=O)Nc2ccc(N3CCC(C)CC3)cc2)cc1,-14.1%,
Cc1c(Cl)cccc1NC(=O)CCS(=O)(=O)c1ccc2c(c1)oc(=O)n2C,-10.4%,
COc1cccc(C(=O)NCc2ccc3c(c2)CCN3C(=O)c2ccncc2)c1,-10.3%,
COc1ccc(C(=O)c2oc3ccc(Br)cc3c2NC(C)=O)cc1,-14.3%,
CCOc1ccc(OCC)c(NC(=O)c2cc(C)nc3c2c(C)nn3-c2cccc(Cl)c2C)c1,2.27%,
CN(CC#CCC(c1ccccc1)c1ccccc1)C(C)(C)C,-24.1%,
COc1ccccc1Nc1cc(C(=O)NCCCN(C)C2CCCCC2)c2ccccc2n1,-23.3%,
CNS(=O)(=O)c1ccc(NC(=O)C2CC(=O)N(c3ccc(Cl)cc3)C2)cc1 (centres undefined),,56.2 µM (active)
COc1ccc(CNC(=O)CN(Cc2ccc(Cl)cc2)S(C)(=O)=O)cc1,-6.03% [at 57.1 µM],
CCSc1ncc(Cl)c(C(=O)Nc2c(C(=O)c3ccccc3)oc3ccccc23)n1,-25%,
O=C(CSCc1cnn(-c2ccccc2)c1-n1cccc1)NCc1ccccc1Br,-4.97%,
CCOc1ccc(C(=O)N(Cc2ccc(N(C)C)cc2)C2CCS(=O)(=O)C2)cc1 (centres undefined),-25.5%,
COc1ccc(C)cc1Nc1nc2ccccc2c2nnc(C)n12,-0.685%,
COc1ccc(NC(=O)c2ccc3oc(=O)c(S(=O)(=O)c4ccc(F)cc4)cc3c2)c(OC)c1,-6.06%,
COc1ccc(CCNC(=O)CCCn2c(=O)c3ccccc3n(Cc3ccc(F)cc3Cl)c2=O)cc1OC,1.02%,
CCCCOc1ccc(CNC(=O)c2ccc3c(c2)N(C)C(=O)C2CCCCN32)cc1 (centres undefined),-30%,
CCOC(=O)C1(C)NC(c2ccco2)C2C(=O)N(c3ccccc3)C(=O)C21 (centres undefined),-18.4%,
O=C(Nc1ccc2nc(SCC(=O)N3CCCc4ccccc43)sc2c1)c1ccc(F)cc1,-17.2%,
CSc1nn(Cc2cccc(C)c2)c(N)c1S(=O)(=O)c1ccccc1,-14.6%,
Cc1ccc(Cl)cc1N(C)C(=O)C1CCCN(c2ncnc3onc(-c4ccc(F)cc4)c23)C1 (centres undefined),-19.4%,
O=C(CCS(=O)(=O)c1ccc2c(c1)NC(=O)CO2)Nc1cccc(C(F)(F)F)c1,-2.96%,
COc1ccc(CNC(=O)Cn2nnc(-c3ccccc3F)n2)cc1,-11.6%,
Nc1ccc(N=Nc2ccccc2Cl)c(N)n1,,25.1 µM (active)

Structure (SMILES),"activity change, negative = inhibition",Potency
CCCCC(CC)CNCc1cccn1CCN1CCOCC1 (centres undefined),,28.2 µM (active)
CCOC(=O)COc1nc(C)cc(C(F)(F)F)c1C#N,-18.1%,
N#Cc1nc(/C=C/c2ccc(F)cc2)oc1NC1CCCCC1,-25.8%,
O=C(CSc1oc(-c2ccco2)nc1S(=O)(=O)c1ccc(Cl)cc1)c1ccccc1,-29%,
Cc1ccc(C)c(N2CCN(CCCNC(=O)Nc3ccc(Cl)cc3)CC2)c1,-24%,
Cc1ccccc1Nc1c(-c2ccccc2)nc2ncccn12,5.02%,
Cc1c(NC(=O)C(C)(C)C)cccc1-c1nc2ccccc2s1,7.62%,
O=C(Nc1ccc(C(=O)OCc2cc(=O)n3nc(C4CC4)sc3n2)cc1)c1ccc(F)cc1,8.94%,
COc1cccc2cc(-c3nc(Cl)c4c5c(sc4n3)CC(C)CC5)c(=O)oc12 (centres undefined),-4.78%,
Cc1ccc(NC(=O)C2CCN(S(=O)(=O)c3cc(-c4noc(C)n4)ccc3C)CC2)c(C)c1,-6.67%,
O=C(CCCCn1c(=O)c2ccccc2n(CC(=O)Nc2cccc(C(F)(F)F)c2)c1=O)NCc1ccc2c(c1)OCO2,-16.7%,
Cc1cc(NS(=O)(=O)c2ccc3oc(=O)c4ncn(C)c4c3c2)ccc1Br,4.17%,
COc1ccc(-c2cc(C(F)(F)F)n3nc(-c4ccccc4)cc3n2)cc1OC,29.5%,
Cc1ccc(NN=Nc2nc3c([nH]2)c(=O)n(C)c(=O)n3C)cc1,,14.1 µM (active)
CC(C)CCN(C(=O)Nc1ccc(Cl)c(Cl)c1)C(C)c1cccs1 (centres undefined),-10.7%,
Cc1nc2ccccc2nc1N/N=C/c1ccc(O)cc1O,,14.1 µM (active)
COc1ccccc1N1CCN(/N=C/c2ccc(O)cc2O)CC1,-20.3%,
CCCNC(=O)C1CCC(Cn2c(=O)c3sccc3n(Cc3ccccc3F)c2=O)CC1 (centres undefined),-1.33%,
CCOc1cc(CN2CCN(C(=O)CC(C)C)CC2)ccc1OC,,3.16 µM (active)
Fc1ccc(-c2ccc(CNCc3ccccn3)o2)cc1Cl,,63.1 µM (active)
c1ccc(C2CNCc3c2ccc2ccccc32)cc1 (centres undefined),-26.7%,
Cc1cc(C(=O)OCC(=O)Nc2nccs2)c2ccccc2n1,,20 µM (active)
CCOc1c(Br)cc(/C=C2\C(=O)N(CCC#N)N=C2C)cc1OC,-2.14%,
C=CCn1c(CCc2ccc(OC(C)C)cc2)n[nH]c1=S,-56.8%,
